# What was measured:
# Test in all cases: DAPPL (digital affinity profiling via proximity ligation, sequencing); 10 mM Tris-HCl pH 7.5, 50 mM NaCl, 1 mM DTT, 4% glycerol, room temperature, 30 min; GST-TFs on glutathione beads, 16-mer random dsDNA library, 0.1% formaldehyde crosslink after washing; high values mean tight binding
# FLI1 = target: T1, FLI1 (Homo sapiens, UniProt Q01543 1-452); settings: protein: recombinant; tags: N-terminal GST; dsDNA, one strand shown
# T1 sequence: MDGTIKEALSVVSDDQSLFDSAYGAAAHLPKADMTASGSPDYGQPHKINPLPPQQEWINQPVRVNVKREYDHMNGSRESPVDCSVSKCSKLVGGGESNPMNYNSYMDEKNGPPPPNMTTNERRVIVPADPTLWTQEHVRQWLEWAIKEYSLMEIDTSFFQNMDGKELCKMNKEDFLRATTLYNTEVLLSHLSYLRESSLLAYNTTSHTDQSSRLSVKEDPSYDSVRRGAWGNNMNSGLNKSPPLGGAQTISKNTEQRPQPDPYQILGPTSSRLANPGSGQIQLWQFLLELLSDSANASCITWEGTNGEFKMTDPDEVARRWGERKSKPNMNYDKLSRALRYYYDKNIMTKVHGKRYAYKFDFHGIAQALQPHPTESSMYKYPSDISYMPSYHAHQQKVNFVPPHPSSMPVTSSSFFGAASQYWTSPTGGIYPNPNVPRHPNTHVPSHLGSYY
# Outline: (§1)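 Binding signal is defined as a hexamer's read frequency for one factor over its frequency for the tag-only sample. To obtain reads, GST-fused human transcription factors were expressed in yeast, captured on glutathione beads, barcoded with DNA and pooled with that sample. Pools met 200 nmole of a 16-mer random double-stranded DNA library in Tris/NaCl/DTT/glycerol buffer for 30 min at room temperature before washing, 0.1% formaldehyde crosslinking, proximity ligation (BsaI/T4 ligase, 1 h, 37 °C), PCR and Illumina NextSeq500 sequencing.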
# ELK1 = target: T2, ELK1 (Homo sapiens, UniProt P19419 1-428); settings: protein: recombinant; tags: N-terminal GST; dsDNA, one strand shown
# T2 sequence: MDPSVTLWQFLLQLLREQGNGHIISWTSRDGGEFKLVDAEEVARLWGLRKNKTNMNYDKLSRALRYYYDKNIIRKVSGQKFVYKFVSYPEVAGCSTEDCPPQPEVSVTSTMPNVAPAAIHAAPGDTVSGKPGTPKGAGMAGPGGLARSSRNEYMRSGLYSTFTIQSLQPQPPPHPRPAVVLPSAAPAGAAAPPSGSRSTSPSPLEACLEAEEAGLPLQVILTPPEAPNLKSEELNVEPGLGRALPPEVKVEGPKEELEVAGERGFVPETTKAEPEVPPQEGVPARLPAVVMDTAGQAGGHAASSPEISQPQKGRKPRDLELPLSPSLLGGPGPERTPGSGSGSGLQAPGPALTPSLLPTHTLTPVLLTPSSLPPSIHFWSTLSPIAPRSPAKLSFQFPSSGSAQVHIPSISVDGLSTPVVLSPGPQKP
# Outline: as §1
# GABPA = target: T3, GABPA (Homo sapiens, UniProt Q06546 1-454); settings: protein: recombinant; tags: N-terminal GST; dsDNA, one strand shown
# T3 sequence: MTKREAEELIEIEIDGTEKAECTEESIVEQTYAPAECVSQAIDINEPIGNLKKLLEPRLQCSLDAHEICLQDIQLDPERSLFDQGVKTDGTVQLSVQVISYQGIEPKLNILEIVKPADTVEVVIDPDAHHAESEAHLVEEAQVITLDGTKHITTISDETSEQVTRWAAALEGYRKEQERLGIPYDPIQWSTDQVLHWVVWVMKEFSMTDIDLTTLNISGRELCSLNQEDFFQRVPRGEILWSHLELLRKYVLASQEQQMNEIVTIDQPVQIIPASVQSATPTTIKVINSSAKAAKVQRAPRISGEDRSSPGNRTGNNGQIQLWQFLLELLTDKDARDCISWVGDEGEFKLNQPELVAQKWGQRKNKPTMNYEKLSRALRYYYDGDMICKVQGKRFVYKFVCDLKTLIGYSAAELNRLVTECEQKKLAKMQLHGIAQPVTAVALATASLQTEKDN
# Outline: as §1
# ERG = target: T4, ERG (Homo sapiens, UniProt P11308 1-479); settings: protein: recombinant; tags: N-terminal GST; dsDNA, one strand shown
# T4 sequence: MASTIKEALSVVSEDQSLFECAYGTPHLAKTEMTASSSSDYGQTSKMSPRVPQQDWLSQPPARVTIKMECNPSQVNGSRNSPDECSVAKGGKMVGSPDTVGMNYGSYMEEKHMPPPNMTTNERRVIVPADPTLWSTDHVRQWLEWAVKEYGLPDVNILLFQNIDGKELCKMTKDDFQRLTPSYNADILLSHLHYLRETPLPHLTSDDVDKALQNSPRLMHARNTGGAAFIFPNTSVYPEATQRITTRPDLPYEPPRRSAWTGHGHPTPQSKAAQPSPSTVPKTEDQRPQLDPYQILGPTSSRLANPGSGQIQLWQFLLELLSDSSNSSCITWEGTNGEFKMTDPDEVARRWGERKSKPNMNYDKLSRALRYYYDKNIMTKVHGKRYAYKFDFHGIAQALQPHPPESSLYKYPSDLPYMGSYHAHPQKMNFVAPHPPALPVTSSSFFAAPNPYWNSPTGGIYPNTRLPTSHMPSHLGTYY
# Outline: as §1
# ELF1 = ELF1 (Homo sapiens, UniProt P32519 1-619); settings: protein: recombinant; tags: N-terminal GST; dsDNA, one strand shown
# Sequence of ELF1 (P32519 whole entry): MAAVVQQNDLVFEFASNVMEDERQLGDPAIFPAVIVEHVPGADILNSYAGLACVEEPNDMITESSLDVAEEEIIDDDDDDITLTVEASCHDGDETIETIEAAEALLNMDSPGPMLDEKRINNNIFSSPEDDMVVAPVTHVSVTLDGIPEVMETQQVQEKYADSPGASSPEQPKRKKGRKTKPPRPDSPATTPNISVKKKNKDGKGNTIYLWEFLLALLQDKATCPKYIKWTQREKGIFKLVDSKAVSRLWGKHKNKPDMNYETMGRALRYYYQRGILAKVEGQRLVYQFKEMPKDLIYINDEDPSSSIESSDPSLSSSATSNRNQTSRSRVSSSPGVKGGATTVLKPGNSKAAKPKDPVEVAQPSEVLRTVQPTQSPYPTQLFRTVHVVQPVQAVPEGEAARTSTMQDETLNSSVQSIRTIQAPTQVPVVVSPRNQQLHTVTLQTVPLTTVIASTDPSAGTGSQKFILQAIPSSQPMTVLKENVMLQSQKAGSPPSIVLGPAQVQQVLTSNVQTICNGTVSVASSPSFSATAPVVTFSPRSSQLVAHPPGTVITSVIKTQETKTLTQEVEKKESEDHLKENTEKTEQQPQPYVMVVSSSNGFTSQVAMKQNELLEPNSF
# Outline: as §1
# EHF = target: T5, EHF (Homo sapiens, UniProt Q9NZC4 1-300); settings: protein: recombinant; tags: N-terminal GST; dsDNA, one strand shown
# T5 sequence: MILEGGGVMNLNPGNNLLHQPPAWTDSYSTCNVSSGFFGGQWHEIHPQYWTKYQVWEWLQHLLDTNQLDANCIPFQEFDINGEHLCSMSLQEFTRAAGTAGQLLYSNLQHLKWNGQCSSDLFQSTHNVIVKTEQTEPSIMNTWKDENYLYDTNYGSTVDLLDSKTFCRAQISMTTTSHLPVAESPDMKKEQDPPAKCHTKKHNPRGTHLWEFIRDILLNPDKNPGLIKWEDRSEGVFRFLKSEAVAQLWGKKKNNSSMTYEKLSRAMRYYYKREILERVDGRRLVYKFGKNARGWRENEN
# Outline: as §1
# SPI1 = SPI1 (Homo sapiens, UniProt P17947 1-270); settings: protein: recombinant; tags: N-terminal GST; dsDNA, one strand shown
# Outline: as §1
# SPIB = SPIB (Homo sapiens, UniProt Q01892 1-262); settings: protein: recombinant; tags: N-terminal GST; dsDNA, one strand shown
# Sequence of SPIB (Q01892 whole entry): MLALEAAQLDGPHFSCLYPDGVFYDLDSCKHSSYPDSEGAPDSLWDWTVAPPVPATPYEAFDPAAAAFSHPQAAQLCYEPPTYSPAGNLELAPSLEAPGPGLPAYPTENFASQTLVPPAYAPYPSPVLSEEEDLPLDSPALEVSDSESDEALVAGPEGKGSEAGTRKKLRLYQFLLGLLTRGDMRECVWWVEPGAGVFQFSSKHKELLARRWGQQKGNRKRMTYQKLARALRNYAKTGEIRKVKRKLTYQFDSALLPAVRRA
# Outline: as §1
# ELK3 = target: T6, ELK3 (Homo sapiens, UniProt P41970 1-407); settings: protein: recombinant; tags: N-terminal GST; dsDNA, one strand shown
# T6 sequence: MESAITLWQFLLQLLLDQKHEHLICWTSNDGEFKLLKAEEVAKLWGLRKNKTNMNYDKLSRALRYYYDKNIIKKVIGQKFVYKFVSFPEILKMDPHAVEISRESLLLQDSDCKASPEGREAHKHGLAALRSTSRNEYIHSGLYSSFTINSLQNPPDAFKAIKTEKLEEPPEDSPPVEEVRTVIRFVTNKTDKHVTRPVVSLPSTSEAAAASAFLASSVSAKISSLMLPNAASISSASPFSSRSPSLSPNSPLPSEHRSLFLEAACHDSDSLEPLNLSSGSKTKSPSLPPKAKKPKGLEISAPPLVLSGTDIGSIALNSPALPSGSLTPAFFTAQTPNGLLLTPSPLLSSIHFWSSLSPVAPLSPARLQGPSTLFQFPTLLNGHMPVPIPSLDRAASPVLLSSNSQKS
# Outline: as §1
# FEV = target: T7, FEV (Homo sapiens, UniProt Q99581 1-238); settings: protein: recombinant; tags: N-terminal GST; dsDNA, one strand shown
# T7 sequence: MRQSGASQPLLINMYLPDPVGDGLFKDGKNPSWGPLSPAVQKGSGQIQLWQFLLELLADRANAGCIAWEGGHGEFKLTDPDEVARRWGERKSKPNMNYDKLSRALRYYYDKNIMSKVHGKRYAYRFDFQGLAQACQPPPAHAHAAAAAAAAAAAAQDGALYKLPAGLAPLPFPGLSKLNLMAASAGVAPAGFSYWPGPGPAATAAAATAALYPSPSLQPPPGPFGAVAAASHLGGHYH
# Outline: as §1
# ETV5 = ETV5 (Homo sapiens, UniProt P41161 1-510); settings: protein: recombinant; tags: N-terminal GST; dsDNA, one strand shown
# Sequence of ETV5 (P41161 whole entry): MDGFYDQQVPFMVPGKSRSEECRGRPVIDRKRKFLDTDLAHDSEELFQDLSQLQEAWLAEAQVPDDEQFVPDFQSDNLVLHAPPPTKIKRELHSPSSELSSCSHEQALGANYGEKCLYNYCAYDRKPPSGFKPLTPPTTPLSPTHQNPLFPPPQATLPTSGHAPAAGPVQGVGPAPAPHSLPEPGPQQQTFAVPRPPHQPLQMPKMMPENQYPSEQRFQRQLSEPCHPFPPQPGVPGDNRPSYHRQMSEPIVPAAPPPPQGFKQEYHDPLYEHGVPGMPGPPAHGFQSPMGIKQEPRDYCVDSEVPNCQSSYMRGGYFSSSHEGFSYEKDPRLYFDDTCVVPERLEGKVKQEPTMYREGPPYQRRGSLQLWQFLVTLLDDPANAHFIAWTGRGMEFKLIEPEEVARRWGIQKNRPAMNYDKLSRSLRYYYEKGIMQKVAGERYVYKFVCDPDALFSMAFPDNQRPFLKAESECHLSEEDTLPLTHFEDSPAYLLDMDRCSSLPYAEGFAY
# Outline: as §1
# HSF1 = HSF1 (Homo sapiens, UniProt Q00613 1-529); settings: protein: recombinant; tags: N-terminal GST; chain copies: 3; dsDNA, one strand shown
# Sequence of HSF1 (Q00613 whole entry): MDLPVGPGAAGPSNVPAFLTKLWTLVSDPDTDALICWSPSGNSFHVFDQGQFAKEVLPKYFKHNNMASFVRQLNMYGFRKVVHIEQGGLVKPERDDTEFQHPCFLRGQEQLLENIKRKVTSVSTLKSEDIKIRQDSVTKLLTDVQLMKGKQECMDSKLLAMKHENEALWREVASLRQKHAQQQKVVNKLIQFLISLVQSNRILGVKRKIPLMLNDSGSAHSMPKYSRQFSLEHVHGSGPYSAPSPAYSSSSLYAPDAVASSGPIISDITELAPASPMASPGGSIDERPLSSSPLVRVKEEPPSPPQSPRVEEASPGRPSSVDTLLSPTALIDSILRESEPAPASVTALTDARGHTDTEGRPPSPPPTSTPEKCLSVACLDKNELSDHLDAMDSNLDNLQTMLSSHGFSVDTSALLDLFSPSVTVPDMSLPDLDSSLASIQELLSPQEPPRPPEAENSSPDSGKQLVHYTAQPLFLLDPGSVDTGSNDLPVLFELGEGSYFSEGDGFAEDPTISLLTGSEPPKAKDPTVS
# Outline: as §1
# SPIC = target: T8, SPIC (Homo sapiens, UniProt Q8N5J4 1-248); settings: protein: recombinant; tags: N-terminal GST; dsDNA, one strand shown
# T8 sequence: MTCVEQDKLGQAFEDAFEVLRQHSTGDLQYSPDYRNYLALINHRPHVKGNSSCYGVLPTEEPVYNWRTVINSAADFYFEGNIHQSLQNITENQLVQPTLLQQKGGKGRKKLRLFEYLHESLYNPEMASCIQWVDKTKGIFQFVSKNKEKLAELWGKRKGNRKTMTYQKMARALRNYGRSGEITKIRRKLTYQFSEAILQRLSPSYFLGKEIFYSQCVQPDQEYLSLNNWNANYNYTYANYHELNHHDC
# Outline: as §1
# ELF4 = ELF4 (Homo sapiens, UniProt Q99607 1-663); settings: protein: recombinant; tags: N-terminal GST; dsDNA, one strand shown
# Sequence of ELF4 (Q99607 whole entry): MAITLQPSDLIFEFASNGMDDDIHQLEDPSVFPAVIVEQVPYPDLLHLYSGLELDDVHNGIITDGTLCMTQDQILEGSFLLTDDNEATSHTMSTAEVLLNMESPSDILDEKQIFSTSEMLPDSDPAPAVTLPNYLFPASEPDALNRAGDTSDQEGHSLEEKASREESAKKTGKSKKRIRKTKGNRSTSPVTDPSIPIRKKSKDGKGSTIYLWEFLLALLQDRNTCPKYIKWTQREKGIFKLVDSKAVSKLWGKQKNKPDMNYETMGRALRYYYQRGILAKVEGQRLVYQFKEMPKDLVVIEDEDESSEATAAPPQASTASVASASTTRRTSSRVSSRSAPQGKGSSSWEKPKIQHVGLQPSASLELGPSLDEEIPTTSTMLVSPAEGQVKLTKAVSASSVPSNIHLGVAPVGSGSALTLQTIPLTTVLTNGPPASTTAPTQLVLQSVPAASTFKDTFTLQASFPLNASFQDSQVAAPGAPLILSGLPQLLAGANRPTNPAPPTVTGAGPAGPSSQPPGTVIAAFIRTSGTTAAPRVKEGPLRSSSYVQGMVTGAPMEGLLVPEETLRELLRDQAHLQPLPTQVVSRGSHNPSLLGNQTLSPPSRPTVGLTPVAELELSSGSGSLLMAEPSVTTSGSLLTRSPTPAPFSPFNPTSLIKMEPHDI
# Outline: as §1
# ELK4 = target: T9, ELK4 (Homo sapiens, UniProt P28324-2 1-405); settings: protein: recombinant; tags: N-terminal GST; dsDNA, one strand shown
# T9 sequence: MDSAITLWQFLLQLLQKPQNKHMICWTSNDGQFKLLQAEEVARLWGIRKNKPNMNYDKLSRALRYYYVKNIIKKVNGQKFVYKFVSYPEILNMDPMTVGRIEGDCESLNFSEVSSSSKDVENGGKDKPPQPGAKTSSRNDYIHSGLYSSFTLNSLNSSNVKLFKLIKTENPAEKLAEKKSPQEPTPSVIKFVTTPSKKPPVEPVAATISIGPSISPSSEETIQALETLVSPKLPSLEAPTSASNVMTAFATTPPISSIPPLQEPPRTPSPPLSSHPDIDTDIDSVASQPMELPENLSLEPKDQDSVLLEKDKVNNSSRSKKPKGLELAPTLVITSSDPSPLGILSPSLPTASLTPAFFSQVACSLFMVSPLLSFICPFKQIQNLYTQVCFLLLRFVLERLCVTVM
# Outline: as §1
# ETV2 = target: T10, ETV2 (Homo sapiens, UniProt O00321 1-342); settings: protein: recombinant; tags: N-terminal GST; dsDNA, one strand shown
# T10 sequence: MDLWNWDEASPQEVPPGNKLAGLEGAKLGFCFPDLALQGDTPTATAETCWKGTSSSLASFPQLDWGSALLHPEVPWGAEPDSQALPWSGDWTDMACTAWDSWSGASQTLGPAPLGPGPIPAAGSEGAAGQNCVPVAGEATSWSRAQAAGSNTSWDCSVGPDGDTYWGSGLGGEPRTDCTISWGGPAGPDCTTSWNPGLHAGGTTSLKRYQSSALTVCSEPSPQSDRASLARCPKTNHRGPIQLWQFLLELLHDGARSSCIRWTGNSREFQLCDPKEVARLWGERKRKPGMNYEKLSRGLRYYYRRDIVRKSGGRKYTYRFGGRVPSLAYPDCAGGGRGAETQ
# Outline: as §1
# CRX = CRX (Homo sapiens, UniProt O43186 1-299); settings: protein: recombinant; tags: N-terminal GST; dsDNA, one strand shown
# Sequence of CRX (O43186 whole entry): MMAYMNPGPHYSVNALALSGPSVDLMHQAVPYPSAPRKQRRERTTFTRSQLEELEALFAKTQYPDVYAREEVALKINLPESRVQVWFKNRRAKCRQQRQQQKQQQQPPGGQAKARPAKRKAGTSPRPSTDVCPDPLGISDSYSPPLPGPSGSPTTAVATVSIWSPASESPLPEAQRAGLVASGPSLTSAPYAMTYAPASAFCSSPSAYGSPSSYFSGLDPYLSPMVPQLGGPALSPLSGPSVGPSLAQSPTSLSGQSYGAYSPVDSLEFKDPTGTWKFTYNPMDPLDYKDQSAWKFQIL
# Outline: as §1
# ETV1 = ETV1 (Homo sapiens, UniProt P50549 1-477); settings: protein: recombinant; tags: N-terminal GST; dsDNA, one strand shown
# Sequence of ETV1 (P50549 whole entry): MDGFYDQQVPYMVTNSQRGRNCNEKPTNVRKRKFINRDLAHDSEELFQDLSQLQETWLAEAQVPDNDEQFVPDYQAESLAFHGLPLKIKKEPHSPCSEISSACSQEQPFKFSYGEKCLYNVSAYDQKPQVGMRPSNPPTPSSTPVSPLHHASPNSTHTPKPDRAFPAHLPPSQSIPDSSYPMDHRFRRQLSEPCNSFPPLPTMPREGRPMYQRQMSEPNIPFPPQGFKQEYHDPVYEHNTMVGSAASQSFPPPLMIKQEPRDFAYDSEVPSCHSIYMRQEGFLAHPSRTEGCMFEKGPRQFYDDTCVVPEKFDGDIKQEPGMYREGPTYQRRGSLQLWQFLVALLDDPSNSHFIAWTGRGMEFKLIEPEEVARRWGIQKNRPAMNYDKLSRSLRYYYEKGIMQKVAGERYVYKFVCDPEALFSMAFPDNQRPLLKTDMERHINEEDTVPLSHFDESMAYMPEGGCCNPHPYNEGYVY
# Outline: as §1
sequence,measurement,setting,value
TCTGTA,binding signal,FLI1,"1.23 fold enrichment (6-mer frequency, TF over GST control)"
same,binding signal,ELK1,"1.19 fold enrichment (6-mer frequency, TF over GST control)"
same,binding signal,GABPA,"1.2 fold enrichment (6-mer frequency, TF over GST control)"
same,binding signal,ERG,"1.11 fold enrichment (6-mer frequency, TF over GST control)"
same,binding signal,ELF1,"1.18 fold enrichment (6-mer frequency, TF over GST control)"
same,binding signal,EHF,"1.15 fold enrichment (6-mer frequency, TF over GST control)"
same,binding signal,SPI1,"1.16 fold enrichment (6-mer frequency, TF over GST control)"
same,binding signal,SPIB,"1.19 fold enrichment (6-mer frequency, TF over GST control)"
same,binding signal,ELK3,"1.2 fold enrichment (6-mer frequency, TF over GST control)"
same,binding signal,FEV,"1.24 fold enrichment (6-mer frequency, TF over GST control)"
same,binding signal,ETV5,"1.19 fold enrichment (6-mer frequency, TF over GST control)"
same,binding signal,HSF1,"1.31 fold enrichment (6-mer frequency, TF over GST control)"
same,binding signal,SPIC,"1.39 fold enrichment (6-mer frequency, TF over GST control)"
same,binding signal,ELF4,"1.18 fold enrichment (6-mer frequency, TF over GST control)"
same,binding signal,ELK4,"1.3 fold enrichment (6-mer frequency, TF over GST control)"
same,binding signal,ETV2,"1.28 fold enrichment (6-mer frequency, TF over GST control)"
same,binding signal,CRX,"1.34 fold enrichment (6-mer frequency, TF over GST control)"
same,binding signal,ETV1,"1.28 fold enrichment (6-mer frequency, TF over GST control)"

# From PMC7862700, “An all-to-all approach to the identification of sequence-specific readers for epigenetic DNA modifications on cytosine”
